Experiment [1] is described as follows: Caspase-3/7 induction in HepG2 cells by small molecules, qHTS assay (AID 1346978). Also: nearly all actives have a fitted effect of over 15% in size. The essentials: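 Wild-type HepG2 cells, 2,000/well, settled 5 hr at 37 C and 5% CO2, then compound-treated for 17 hr; caspase-3/7 activity read by luminescent Caspase-Glo 3/7 after 30 min at room temperature.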
Experiment [2] in a line: Caspase-3/7 induction in CHO-K1 cells by small molecules, qHTS cell viability counter screen (AID 1346979). Also: nearly all actives have a fitted effect of over 35% in size. Also: potency is read from the fitted curve at half-maximal effect. The essentials:
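Viability readout by fluorescence (CellTiter-Fluor) on wild-type CHO-K1 cells exposed for 16hr at 37C and 5% CO2 to compounds delivered in DMSO; reagent incubated 1hr before reading.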

Experiment [3] in a line: Caspase-3/7 induction in CHO-K1 cells by small molecules, qHTS assay (AID 1346980). Also: nearly all actives have a fitted effect of over 15% in size. The essentials: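 Wild-type CHO-K1 cells exposed to compounds for 17hr at 37 C, 5% CO2. Caspase-3/7 activity then measured by Caspase-Glo 3/7 luminescence after 30min at room temperature.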
A short description of experiment [4]: Caspase-3/7 induction in HepG2 cells by small molecules, qHTS cell viability counter screen (AID 1346981). Also: nearly all actives have a fitted effect of over 30% in size. Also: potency is read from the fitted curve at half-maximal effect. The essentials:
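Cell viability is measured as a cytotoxicity counter screen alongside the Caspase-Glo 3/7 readout in identical wells. Wild-type HepG2 cells are treated with test compounds for 16 hr at 37 C before CellTiter-Fluor addition and a 1-hr incubation.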

The target of experiment [5] is Nuclear receptor subfamily 1 group I member 2 (Homo sapiens) (UniProt O75469). The experiment can be described thus: Human pregnane X receptor (PXR) small molecule agonists, qHTS assay (AID 1346982). Also: nearly all actives have a fitted effect of over 35% in size. Also: potency is read from the fitted curve at half-maximal effect. A digest of the protocol: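 Cells: HepG2 stably carrying PXR-Luc. Medium held 5% charcoal-stripped FBS. Compounds in DMSO added after 5 hr plating, incubated 24 hr, then luminescence quantified with ONE-Glo.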

Experiment [6] concerns the target Acetylcholinesterase (Homo sapiens) (UniProt P22303). The experiment can be described thus: Acetylcholinesterase (AChE) small molecule antagonists: colormetric cell-based qHTS assay (AID 1347395; calls by dose curve; also: nearly all actives have a fitted effect of over 30% in size). The essentials:
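Homogeneous whole-cell format. SH-SY5Y cells seeded overnight, dosed with compound (30 min, 37 C, 5% CO2), then given DTNB/acetylthiocholine cocktail for 90 min at 37 C; colorimetric signal.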

For experiment [7] the target is unchanged. The experiment can be described thus: Acetylcholinesterase (AChE) small molecule antagonists: enzyme-based qHTS assay (AID 1347397; calls by dose curve; also: nearly all actives have a fitted effect of over 55% in size). The following applies: Potency: AChE enzyme activity inhibition. The essentials: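 Colorimetric DTNB read-out of thiocholine released from acetylthiocholine by recombinant human AChE (50 mU/mL as dispensed). Compounds were preincubated 30 min at RT before substrate/DTNB addition, with a 10 min RT reaction.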

Experiment [8] shares this target. The experiment can be described thus: Acetylcholinesterase (AChE) small molecule antagonists: fluorescence cell-based qHTS assay (AID 1347398; calls by dose curve; also: nearly all actives have a fitted effect of over 50% in size). The conditions noted are these: Potency: AChE activity. The essentials: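 SH-SY5Y, 2,000 cells/well, attached overnight; cmpd 30 min 37 C; acetylthiocholine/Thiolite Green cocktail 40 min RT; fluorescence Ex/Em 490/520 nm.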

Experiment [9] has the same target. Put plainly: Acetylcholinesterase (AChE) small molecule antagonists: enzyme-based qHTS assay with human liver microsomes (AID 1347399; calls by dose curve; also: nearly all actives have a fitted effect of over 60% in size). The conditions noted are these: Potency: qHTS inhibition. The essentials: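 Recombinant human AChE (50 mU/mL in the enzyme mix) and human liver microsomes (0.25 mg/mL final) were preincubated with compound and NADPH (0.25 mg/mL final) for 30 min at 37 C. Acetylthiocholine/DTNB was then added; thiocholine was read colorimetrically after 10 min at room temperature.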

The target of experiment [10] is Cytochrome P450 2D6 (Homo sapiens) (UniProt P10635). Put plainly: Cytochrome P450 Family 2 Subfamily D Member 6 (CYP2D6) small molecule antagonists: luciferase reporter qHTS assay (AID 1671196). Also: nearly all actives have a fitted effect of over 50% in size. Also: potency is read from the fitted curve at half-maximal effect. The essentials:
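Enzyme and proluciferin substrate were first combined with test chemical for 10 min at room temperature. Adding NADPH regeneration solution started a 1 h reaction, stopped with luciferin detection reagent and read by luminescence 20 min later.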

In experiment [11] the target is Cytochrome P450 2C19 (Homo sapiens) (UniProt P33261). Put plainly: Cytochrome P450 Family 2 Subfamily C Member 19 (CYP2C19) small molecule antagonists: luciferase reporter qHTS assay (AID 1671197). Also: nearly all actives have a fitted effect of over 65% in size. Also: potency is read from the fitted curve at half-maximal effect. The essentials: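 P450-Glo CYP2C19 screening system; proluciferin substrate; DMSO compound stocks; 10 min RT preincubation; NADPH regeneration, 1 h at 37C; luciferin detection reagent, 20 min RT; luminescence as RLU.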

Experiment [12] addresses Cytochrome P450 2C9 (Homo sapiens) (UniProt P11712). The experiment can be described thus: Cytochrome P450 Family 2 Subfamily C Member 9 (CYP2C9) small molecule antagonists: luciferase reporter qHTS assay (AID 1671198). Also: nearly all actives have a fitted effect of over 50% in size. Also: potency is read from the fitted curve at half-maximal effect. The essentials: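 P450-Glo proluciferin substrate with CYP2C9 enzyme; 10 min RT preincubation, then NADPH regeneration 1 h at 37C; luciferin detection reagent 20 min RT, luminescence in relative luminescence units.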

Experiment [13] addresses Voltage-gated inwardly rectifying potassium channel KCNH2 (Homo sapiens) (UniProt Q12809). The experiment can be described thus: Human Ether-a-go-go-Related Gene (hERG) channel small molecule antagonists: fluorescence cell-based qHTS assay (AID 1671200). Also: nearly all actives have a fitted effect of over 50% in size. Also: potency is read from the fitted curve at half-maximal effect. A digest of the protocol:
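Thallium served as the potassium surrogate; its influx into dye-loaded U2OS cells carrying the channel was measured by fluorescence over 2 min.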

The target in experiment [14] is Cytochrome P450 3A4 (Homo sapiens) (UniProt P08684). The experiment can be described thus: Cytochrome P450 Family 3 Subfamily A Member 4 (CYP3A4) small molecule antagonists: luciferase reporter qHTS assay (AID 1671201). Also: nearly all actives have a fitted effect of over 50% in size. Also: potency is read from the fitted curve at half-maximal effect. The essentials: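 Relative luminescence units after 20 min with luciferin detection reagent served as read-out. Beforehand, CYP3A4 turned over a proluciferin substrate for 1 h at room temperature with NADPH regeneration, following 10 min compound preincubation.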

The target in experiment [15] is Cytochrome P450 1A2 (Homo sapiens) (UniProt P05177). The experiment can be described thus: Cytochrome P450 Family 1 Subfamily A Member 2 (CYP1A2) small molecule antagonists: luciferase reporter qHTS assay (AID 1671199). The essentials: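 Compounds were incubated with CYP1A2 and a luminogenic proluciferin substrate for 10 min at room temperature before the reaction was started with NADPH regeneration solution. After 1 h, detection reagent was added and light output, proportional to CYP activity, was recorded.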

Each structure is given as a SMILES string. Results filed as inconclusive are left out. Calls of active or inactive are those of the source. Unless noted, calls follow the shape of the dose curve; as a rule, active = well fitted curve in the direction sought with a large enough effect in the repeat runs; inconclusive = weak or mixed curves; inactive = no such curve, though single readings can be large; an effect the other way counts as inactive or inconclusive.

Sequence of Cytochrome P450 2C9 (Homo sapiens) (P11712 whole entry, looked up): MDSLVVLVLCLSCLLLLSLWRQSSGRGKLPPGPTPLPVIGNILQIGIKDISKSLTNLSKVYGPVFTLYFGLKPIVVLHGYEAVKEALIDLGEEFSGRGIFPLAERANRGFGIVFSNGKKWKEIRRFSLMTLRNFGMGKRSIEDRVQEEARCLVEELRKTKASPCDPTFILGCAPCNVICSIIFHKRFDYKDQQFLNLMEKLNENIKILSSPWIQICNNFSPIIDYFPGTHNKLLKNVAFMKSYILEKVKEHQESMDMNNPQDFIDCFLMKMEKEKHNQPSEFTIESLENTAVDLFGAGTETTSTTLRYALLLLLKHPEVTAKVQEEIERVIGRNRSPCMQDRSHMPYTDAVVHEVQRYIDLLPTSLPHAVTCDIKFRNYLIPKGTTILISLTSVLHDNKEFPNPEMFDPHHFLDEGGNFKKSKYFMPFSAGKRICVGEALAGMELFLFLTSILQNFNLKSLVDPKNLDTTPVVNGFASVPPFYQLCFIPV
Sequence of Cytochrome P450 3A4 (Homo sapiens) (P08684 whole entry, looked up): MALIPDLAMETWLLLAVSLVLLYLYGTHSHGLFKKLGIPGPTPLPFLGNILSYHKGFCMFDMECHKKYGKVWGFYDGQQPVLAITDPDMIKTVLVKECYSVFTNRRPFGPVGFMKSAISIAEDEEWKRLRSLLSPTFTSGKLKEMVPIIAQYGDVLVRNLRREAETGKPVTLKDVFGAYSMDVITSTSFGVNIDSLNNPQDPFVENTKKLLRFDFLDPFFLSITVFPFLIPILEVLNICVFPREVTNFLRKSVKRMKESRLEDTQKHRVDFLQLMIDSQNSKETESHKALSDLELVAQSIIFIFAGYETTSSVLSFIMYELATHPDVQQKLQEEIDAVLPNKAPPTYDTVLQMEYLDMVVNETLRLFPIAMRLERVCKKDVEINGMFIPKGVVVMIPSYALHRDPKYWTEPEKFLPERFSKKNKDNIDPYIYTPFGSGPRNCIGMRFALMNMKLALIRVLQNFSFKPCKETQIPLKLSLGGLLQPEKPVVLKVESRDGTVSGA
Sequence of Cytochrome P450 2C19 (Homo sapiens) (P33261 whole entry, looked up): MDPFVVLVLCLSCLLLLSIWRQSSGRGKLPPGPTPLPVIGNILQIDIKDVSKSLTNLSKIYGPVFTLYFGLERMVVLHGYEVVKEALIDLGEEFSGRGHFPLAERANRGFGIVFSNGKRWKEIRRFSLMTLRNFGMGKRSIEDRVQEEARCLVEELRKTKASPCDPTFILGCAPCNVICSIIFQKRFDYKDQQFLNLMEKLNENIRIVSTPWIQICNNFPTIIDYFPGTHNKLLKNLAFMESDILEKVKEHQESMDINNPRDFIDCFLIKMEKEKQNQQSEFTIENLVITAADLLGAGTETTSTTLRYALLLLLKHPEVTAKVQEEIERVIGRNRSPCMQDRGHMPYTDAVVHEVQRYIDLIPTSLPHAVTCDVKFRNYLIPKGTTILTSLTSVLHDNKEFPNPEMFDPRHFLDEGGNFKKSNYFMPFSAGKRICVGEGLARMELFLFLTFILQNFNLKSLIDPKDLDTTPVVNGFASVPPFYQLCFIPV
Sequence of Acetylcholinesterase (Homo sapiens) (P22303 whole entry, looked up): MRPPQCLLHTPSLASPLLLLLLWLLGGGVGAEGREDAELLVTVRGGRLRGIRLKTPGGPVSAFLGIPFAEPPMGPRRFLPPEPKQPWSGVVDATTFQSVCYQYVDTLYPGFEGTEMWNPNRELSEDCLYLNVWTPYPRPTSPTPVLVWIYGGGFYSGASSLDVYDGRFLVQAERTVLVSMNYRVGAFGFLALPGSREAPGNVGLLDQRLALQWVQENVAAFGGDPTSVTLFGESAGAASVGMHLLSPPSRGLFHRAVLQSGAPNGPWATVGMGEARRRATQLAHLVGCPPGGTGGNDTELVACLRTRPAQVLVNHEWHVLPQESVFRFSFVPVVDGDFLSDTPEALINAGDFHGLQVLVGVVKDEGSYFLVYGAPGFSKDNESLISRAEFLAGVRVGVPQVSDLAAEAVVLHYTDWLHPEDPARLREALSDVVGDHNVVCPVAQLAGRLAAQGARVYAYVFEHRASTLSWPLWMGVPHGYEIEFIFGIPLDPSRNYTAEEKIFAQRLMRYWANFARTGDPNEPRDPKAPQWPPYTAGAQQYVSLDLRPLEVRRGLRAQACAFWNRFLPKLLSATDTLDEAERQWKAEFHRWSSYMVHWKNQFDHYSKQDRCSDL
Sequence of Cytochrome P450 2D6 (Homo sapiens) (P10635 whole entry, looked up): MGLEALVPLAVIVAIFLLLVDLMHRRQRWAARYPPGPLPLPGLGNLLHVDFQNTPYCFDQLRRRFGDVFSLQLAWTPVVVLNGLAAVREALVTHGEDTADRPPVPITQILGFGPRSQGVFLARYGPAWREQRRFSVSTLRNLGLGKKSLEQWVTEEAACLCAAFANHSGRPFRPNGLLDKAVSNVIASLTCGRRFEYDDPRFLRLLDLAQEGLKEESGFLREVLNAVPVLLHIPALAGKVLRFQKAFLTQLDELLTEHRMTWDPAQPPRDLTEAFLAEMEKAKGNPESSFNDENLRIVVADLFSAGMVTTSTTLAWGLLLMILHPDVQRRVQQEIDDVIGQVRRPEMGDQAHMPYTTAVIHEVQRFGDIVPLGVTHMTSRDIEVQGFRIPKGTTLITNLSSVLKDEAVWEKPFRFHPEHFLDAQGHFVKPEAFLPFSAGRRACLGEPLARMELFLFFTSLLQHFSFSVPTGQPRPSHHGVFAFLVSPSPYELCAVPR
Sequence of Nuclear receptor subfamily 1 group I member 2 (Homo sapiens) (O75469 whole entry, looked up): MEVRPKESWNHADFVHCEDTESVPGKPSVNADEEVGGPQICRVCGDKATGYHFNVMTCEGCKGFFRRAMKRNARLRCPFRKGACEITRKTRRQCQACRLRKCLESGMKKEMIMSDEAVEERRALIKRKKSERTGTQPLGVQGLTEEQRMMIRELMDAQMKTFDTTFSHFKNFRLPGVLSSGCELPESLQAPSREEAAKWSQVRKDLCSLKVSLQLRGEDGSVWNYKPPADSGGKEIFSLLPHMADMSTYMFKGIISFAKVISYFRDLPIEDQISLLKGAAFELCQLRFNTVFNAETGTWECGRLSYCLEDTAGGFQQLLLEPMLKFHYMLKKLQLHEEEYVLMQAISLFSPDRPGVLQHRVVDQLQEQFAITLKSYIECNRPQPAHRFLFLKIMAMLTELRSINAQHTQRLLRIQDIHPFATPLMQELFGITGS
Sequence of Voltage-gated inwardly rectifying potassium channel KCNH2 (Homo sapiens) (Q12809 whole entry, looked up): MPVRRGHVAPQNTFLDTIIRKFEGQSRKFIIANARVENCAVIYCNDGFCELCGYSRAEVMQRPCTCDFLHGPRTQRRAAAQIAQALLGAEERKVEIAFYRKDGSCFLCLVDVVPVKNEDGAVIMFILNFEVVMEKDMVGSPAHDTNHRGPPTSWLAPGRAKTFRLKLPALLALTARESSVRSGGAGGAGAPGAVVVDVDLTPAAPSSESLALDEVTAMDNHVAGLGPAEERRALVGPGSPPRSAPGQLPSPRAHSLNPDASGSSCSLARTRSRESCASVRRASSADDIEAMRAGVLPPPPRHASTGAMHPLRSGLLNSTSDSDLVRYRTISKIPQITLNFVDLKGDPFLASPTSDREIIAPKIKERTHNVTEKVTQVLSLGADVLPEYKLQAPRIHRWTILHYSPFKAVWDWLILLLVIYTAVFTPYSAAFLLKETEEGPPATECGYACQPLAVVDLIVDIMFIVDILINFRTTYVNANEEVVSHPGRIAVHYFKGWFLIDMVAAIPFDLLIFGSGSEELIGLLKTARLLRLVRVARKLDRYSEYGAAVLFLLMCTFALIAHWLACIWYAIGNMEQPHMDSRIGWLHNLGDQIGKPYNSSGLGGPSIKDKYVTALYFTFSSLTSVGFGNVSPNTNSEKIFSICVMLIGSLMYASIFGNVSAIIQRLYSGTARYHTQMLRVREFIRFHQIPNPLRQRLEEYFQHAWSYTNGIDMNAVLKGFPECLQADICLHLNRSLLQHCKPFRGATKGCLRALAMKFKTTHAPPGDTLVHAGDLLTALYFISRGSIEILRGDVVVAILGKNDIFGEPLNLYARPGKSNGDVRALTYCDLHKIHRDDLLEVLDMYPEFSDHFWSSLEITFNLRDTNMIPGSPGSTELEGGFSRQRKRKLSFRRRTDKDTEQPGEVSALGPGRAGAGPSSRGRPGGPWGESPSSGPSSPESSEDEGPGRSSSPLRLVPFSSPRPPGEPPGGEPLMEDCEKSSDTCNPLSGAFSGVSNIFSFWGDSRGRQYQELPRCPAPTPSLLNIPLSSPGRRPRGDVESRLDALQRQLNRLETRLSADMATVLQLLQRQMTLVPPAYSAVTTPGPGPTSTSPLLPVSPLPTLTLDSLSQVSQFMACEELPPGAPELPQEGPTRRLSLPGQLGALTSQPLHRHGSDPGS
Sequence of Cytochrome P450 1A2 (Homo sapiens) (P05177 whole entry, looked up): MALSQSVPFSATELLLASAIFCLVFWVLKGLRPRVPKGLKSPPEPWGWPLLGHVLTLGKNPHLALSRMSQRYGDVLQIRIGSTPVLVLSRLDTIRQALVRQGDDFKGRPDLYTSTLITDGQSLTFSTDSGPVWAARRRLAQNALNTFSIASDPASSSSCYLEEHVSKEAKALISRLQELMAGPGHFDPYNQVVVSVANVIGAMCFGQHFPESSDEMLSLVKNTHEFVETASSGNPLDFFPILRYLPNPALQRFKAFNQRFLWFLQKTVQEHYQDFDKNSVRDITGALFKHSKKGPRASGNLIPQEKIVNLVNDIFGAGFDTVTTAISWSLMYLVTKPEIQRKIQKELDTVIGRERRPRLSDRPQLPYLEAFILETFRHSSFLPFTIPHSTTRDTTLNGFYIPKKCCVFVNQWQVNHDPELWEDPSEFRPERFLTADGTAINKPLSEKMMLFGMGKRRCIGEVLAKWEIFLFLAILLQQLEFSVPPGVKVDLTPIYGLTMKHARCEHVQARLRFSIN

For `c1ccc(Nc2ccc(Nc3ccccc3)cc2)cc1`, the Potency result in experiment [1], in experiment [3], in [4], in experiment [6], in experiment [7] and in [8] was “inactive” throughout. For the same molecule, the Potency result in experiment [9] is “inactive”. For the same molecule, the Potency in [2] was 48.4 µM (active); in experiment [5], 24.2 µM (active); in [10], 39.8 µM (active); in [11], 12.6 µM (active); in experiment [12], 11.2 µM (active); in experiment [13] it was 38.7 µM (active). Besides, in [14], the Potency is 39.8 µM (active).
`COC(=O)N(OC)c1ccccc1COc1ccn(-c2ccc(Cl)cc2)n1`: the Potency result in [1], in [3], in experiment [6], in [7], in experiment [8] and in [9] was “inactive” throughout. The Potency result in experiment [14] is “inactive”. Also, the Potency in experiment [2] was 0.0433 µM (active); in experiment [4], 54.5 µM (active); in [5], 68.6 µM (active); in experiment [10] it was 22.4 µM (active); in experiment [11] it was 0.283 µM (active); in [12], 7.1 µM (active). Further, the Potency in experiment [15] was 1.12 µM (active).
On to `CO/N=C(/C1=NOCCO1)c1ccccc1Oc1ncnc(Oc2ccccc2Cl)c1F`, for which the Potency result in experiment [1], in [3], in experiment [6], in experiment [7], in experiment [8] and in [9] was “inactive” each time. Also, the Potency result in [10] and in experiment [13] was “inactive” throughout. Also, the Potency in experiment [2] was 1.72 µM (active); in experiment [4], 30.6 µM (active); in [5] it was 27.3 µM (active); in experiment [11], 7.96 µM (active); in experiment [12], 11.2 µM (active); in experiment [15] it was 25.2 µM (active).
Consider `CCOC(=O)Cc1ccccc1`, for which the Potency result in [1], in experiment [2], in [3], in experiment [4], in [5] and in experiment [6] was “inactive” throughout. For the same molecule, the Potency result in experiment [7], in experiment [8], in experiment [9], in [10], in [11] and in [13] was “inactive” throughout. Besides, in experiment [14], the Potency result was “inactive”.
`C=CC(=C)C`: the Potency entry in experiment [1], in experiment [2], in experiment [3], in experiment [4], in [5] and in experiment [6] was “inactive” throughout. Besides, the Potency result in experiment [7], in experiment [8], in experiment [9], in [10], in [11] and in experiment [12] was “inactive” each time. For the same molecule, the Potency entry in experiment [13] and in experiment [14] was “inactive” in each case.
`CC(C)Br`: the Potency result in [1], in [2], in experiment [3], in [4], in experiment [5] and in [6] was “inactive” each time. Moreover, the Potency entry in [7], in experiment [8], in experiment [9], in experiment [10], in experiment [13] and in experiment [14] was “inactive” in each case. Besides, the figures for the Potency in experiment [11] and in [12] were 35.7 µM (active) and 40 µM (active), respectively.
Turning to `O=[N+]([O-])c1ccccc1-c1ccccc1`, the Potency entry in [1], in experiment [2], in experiment [3], in experiment [4], in [5] and in experiment [6] was “inactive” throughout. Further, the Potency result in experiment [7], in experiment [8], in experiment [9], in experiment [10], in experiment [13] and in experiment [14] was “inactive” in each case. Further, the Potency was 35.6 µM (active) in experiment [11], 25.2 µM (active) in experiment [12] and 1.59 µM (active) in experiment [15].

(Values after PubChem BioAssay (Tox21).)
